In the library only some 14% were active in any assay of this set; here they are far more common.
CRE Fsk mod = modulators of forskolin-stimulated CRE signaling in CHO cells; CHO CRE-bla reporter (cAMP response element driving beta-lactamase), forskolin EC10, beta-lactamase ratio; Potency, µM (series often up to 38.2 µM), for the others: at the top dose activity change, negative = inhibition, most hits filed as activators; 2.5% of 71,000 active; AID 662; active means well fitted activation curve with a large enough effect in the signal ratio, with a control signal flat, not every such curve was filed as active; inconclusive means small, poorly fitted or top-dose-only effect, or effect the other way, or a change in a side signal; the % refers to the signal ratio; further: potency means the concentration at half of the fitted maximal effect; % of control where 0% means no effect
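Titrated compounds plus EC10 NKH 477 on CHO CRE-bla cells, 3 h, 37 °C. CCF4, 2 h RT. Ratio 460/530 nm → AC50.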
HSD17B inhib = blocks hydroxysteroid 17-beta dehydrogenase activity; Q99714; recombinant HSD17B10, NADH fluorescence kinetic; Potency, µM (titrated, usually from 57.1 µM), for the others: top-dose activity change, negative = inhibition, most hits filed as inhibitors; 7.6% of 75,000 active; AID 893;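 further: the protocol describes HADH2 (HSD17B10) and not the HSD17B4 of the title; potency means the concentration at half of the fitted maximal effect; on the % scale 0 is the no-effect control and ±100 the full control effect; nearly all actives have a fitted effect of over 70% in size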
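Enzyme plus compound, 15 min room temperature; substrate mix added (NAD+ 1 mM, beta-hydroxybutyryl-CoA 90 uM final); plates read kinetically for NADH fluorescence. HADH2 was His-tagged, E. coli-derived, 20 nM.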
A350 fluor = A350 region autofluorescence; 11% of 59,000 active; AID 590; Compound autofluorescence, 340/450 nm, Alexa 350 dye-equivalents; hits give high values; max dye-equivalent concentration, M; in the data active means max dye-equivalent concentration above about 10 nM; inconclusive means mostly about 1.1 nM to 9.6 nM
HADH2 inh = inhibitors of human HADH2 dehydrogenase | recombinant HADH2, NADH fluorescence, beta-hydroxybutyryl-CoA | Potency, µM (titrated, usually from 57.1 µM), for the others: at the top dose activity change, negative = inhibition, most hits filed as inhibitors | 3.4% of 73,000 active | AID 886; further: potency means the concentration at half of the fitted maximal effect; on the % scale 0 is the no-effect control and ±100 the full control effect; nearly all actives have a fitted effect of over 60% in size
Target sequence (Q99714 whole entry, looked up, one chain of several): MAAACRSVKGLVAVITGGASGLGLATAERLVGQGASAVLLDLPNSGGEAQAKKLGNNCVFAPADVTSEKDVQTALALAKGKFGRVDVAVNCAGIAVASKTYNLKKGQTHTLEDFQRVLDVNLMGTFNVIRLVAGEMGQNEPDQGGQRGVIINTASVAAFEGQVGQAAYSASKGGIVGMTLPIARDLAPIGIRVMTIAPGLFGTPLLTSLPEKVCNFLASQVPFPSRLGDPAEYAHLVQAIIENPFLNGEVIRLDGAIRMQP
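Buffer 100 mM Tris-HCl pH 9.0/0.01% Tween-20; HADH2 20 nM; NAD+ 1 mM; beta-hydroxybutyryl-CoA 90 uM (all final). 15 min cpd preincubation, RT.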
AID923 = qHTS Assay for Allosteric/Competitive Inhibitors of Caspase-1: Spectroscopic Profiling in AFC Spectral Region. AID 923, 2007. 1.1% of 75,000 active. compound fluorescence, AFC spectral region (405/520 nm). Potency, µM (titrated, usually from 57.5 µM), without a hit: top-dose fluorescence increase, actives largely listed as activators; further: potency means the concentration at half of the fitted maximal effect; 0% is about no effect
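Titrations up to 57 uM read every 20 sec for 3 min (405/520 nm) with 50 nM caspase 1 and 5 uM Ac-WEHD-AFC, pH 7.5 HEPES buffer. Fluorescence-vs-time intercept gave baseline, scaled against on-plate AFC standard.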
4MU fluor = compounds fluorescent in 4-MU spectral region; compound autofluorescence, 340/450 nm, 4-MU equivalents; hits give high values; max dye-equivalent concentration, M; 11% of 59,000 active; in the data active means max dye-equivalent concentration above about 10 nM; inconclusive means mostly about 1.1 nM to 9.6 nM
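Compounds in 100 mM Tris, pH 8.0, incubated 15 min at room temperature, then fluorescence read at 340 nm excitation/450 nm emission. Signal converted to 4-MU dye-equivalent concentration using an on-plate six-point 4-MU standard curve.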
* hit, by the source's call; i = inactive; ? = inconclusive; . = not tested or not shown; [ ] = another dose, or the depositor's remark. Unless noted, the call rests on the fitted dose curve; in most records, active means well fitted curve in the direction sought with a large enough effect; inconclusive means small, poorly fitted or top-dose-only effect, or another doubt; inactive means no such curve, though single readings can be large; an effect the other way counts as inactive or inconclusive.

SMILES	CRE Fsk mod	HSD17B inhib	A350 fluor	HADH2 inh	AID923	4MU fluor
CCc1nnc(NC(=O)CSc2nnc(CNc3ccc(Cl)cc3)o2)s1	1.9%	-3.5%	2.05e-08M*	9.4%	0.0%	1.73e-08M*
CCC(=O)N(Cc1cc2cc(OC)ccc2[nH]c1=O)c1cccc(C)c1	5.4%	25.1µM*	1.43e-07M*	?	0.1%	1.71e-07M*
CC(C)CN1CCC2(CC1)CCN(C(=O)c1cc(C(F)(F)F)cc(C(F)(F)F)c1)CC2	-0.3%	2.0%	i	1.5%	1.5%	i
N#Cc1nc(-c2ccc(OCc3ccccc3)cc2)oc1N1CCOCC1	-2.3%	25.1µM*	1.43e-08M*	?	3.8%	1.35e-08M*
CC(C)CCN1CCc2nc(COc3ccccc3)c3c(c2C1)COC(C)C3 (configuration not stated)	.	1.4%[11.4 µM]	.	7.4%[11.4 µM]	0.4%[11.5 µM]	.
CCn1nc(NC(=O)c2ccncc2)c2cc3ccc(C)cc3nc21	12.6µM*	461.1%	8.5e-08M*	43.6%	6.5%	6.56e-08M*
CN1C2C=C3C(C#N)=C(N)C(C#N)(C#N)[C@@H](c4cccs4)C3C1CC2 (some centres not stated)	.	.	6.79e-08M*	.	.	5.6e-08M*
CCOc1ccc2[nH]c(=O)c(CN(CCOC)C(=O)N3CCOCC3)cc2c1	6.7%	25.1µM*	2.4e-07M*	7.2%	1.3%	2.52e-07M*
O=C1c2ccccc2S(=O)(=O)N1CC(O)COc1ccc(Br)cc1 (configuration not stated)	-2.9%	?	.	-1.9%	2.6%	.
COc1ccc(-c2nnc(NC(=O)c3ccc(S(=O)(=O)N4CCCc5ccccc54)cc3)o2)cc1	?	25.1µM*	i	20µM*	0.2%	i
CCOCc1nnc(NS(C)(=O)=O)s1	-3.8%	-28.1%	4.12e-08M*	-3.4%	2.3%	4.19e-08M*
CN(C)S(=O)(=O)n1cnc2ccccc21	-2.5%	-10.2%	5.01e-06M*	10.5%	-0.1%	8.11e-06M*
CCOC(=O)c1nc2sc3c(c2c(=O)[nH]1)CCCC3	13.0%	25.1µM*	.	31.6µM*	10.1%	.
COc1ccccc1NC(=O)c1ccccc1NS(=O)(=O)N1CCCC1	7.4%	-22.4%	?	-2.3%	-0.6%	?
O=c1[nH]c2cc(Cl)ccc2c(O)c1-c1cccc(Oc2ccccc2)c1	?	31.6µM*	.	-12.7%	-2.8%	.
CC(=O)Nc1c(C(=O)C2CC2)oc2ccccc12	?	-12.4%	?	-13.6%	0.3%	i
COC(=O)CC1C(C)(C)C(O)C2CC3=C4C=C(OC)OC(c5ccoc5)[C@]4(C)CCC3[C@@]1(C)C2=O (some centres not stated)	.	2.2%	.	.	-0.6%	.
CC1Cc2ccccc2N1C(=O)c1cc2c(=O)n3ccccc3nc2n1C (configuration not stated)	6.31µM*	?	3.12e-08M*	-11.2%	2.6%	3.23e-08M*
COc1ccc(-n2nc(C(=O)Nc3ccc4c(c3)OCO4)c3ccccc3c2=O)c(OC)c1	?	3.1%	i	5.8%	-1.3%	i
N#Cc1nc(-c2ccc(OCc3ccc(Cl)cc3)cc2)oc1NCCCn1ccnc1	11.5%	10µM*	i	-29.1%	0.4%	i
O=C(Nc1nc2ccccc2n1CCOc1ccccc1)c1ccco1	12.8%	-9.0%	i	4.5%	-2.6%	i
Cc1cnc(CNc2ncncc2-c2cccc(NS(C)(=O)=O)c2)cn1	0.3%	4.2%	i	?	-0.2%	i
O=C(c1cc(Cl)ccc1Cl)N1CCN(c2ccccn2)CC1	-10.8%	?	i	2.5%	2.8%	i
COC(=O)c1ccc(COc2cc(O)c3c(c2)OC(C)(C)CC3=O)cc1	?	6.0%	i	1.3%	0.8%	i
C[C@H]1C[C@H]2[C@H]3CCC4=CC(=O)C=C[C@@]4(C)[C@]3(F)[C@H](O)C[C@]2(C)[C@@]1(O)C(=O)COP(=O)(O)O	-1.7%[7.6 µM]	8.3%[11.4 µM]	i	2.9%[11.4 µM]	-2.0%[11.5 µM]	i
SMILES	CRE Fsk mod	HSD17B inhib	A350 fluor	HADH2 inh	AID923	4MU fluor
C#CCCCO/N=C1/C[C@@H](O)[C@@H](O)[C@@H]2[C@@H]3C(=O)N(CC)C(=O)[C@H]3CC[C@@H]12	.	0.5%[11.4 µM]	.	-4.4%[11.4 µM]	-1.8%[11.5 µM]	.
c1ccc(-n2ncc3c2ncn2cnnc32)cc1	-3.7%	31.6µM*	i	7.7%	1.3%	i
CC1(C)NC(=O)N(CC(O)CN2CCCCC2)C1=O (configuration not stated)	-12.0%	?	2.41e-08M*	9.7%	-0.1%	2.31e-08M*
Cc1ccccc1OCc1nc(-c2ccc(NC(=O)c3ccco3)cc2)no1	5.3%	31.6µM*	i	?	-0.5%	i
CC(C)OCCCNc1ncnc2c1[nH]c1ccccc12	?	31.6µM*	?	25.2%	3.8%	i
O=C(Nc1cccc(-c2cn3ccccc3n2)c1)c1cnccn1	?	13.0%	i	2.0%	2.6%	i
O=C(c1cc2ccccc2o1)N1CCN(c2ccccc2Cl)CC1	4.7%	1.1%	1.01e-08M*	-2.9%	-0.1%	?
Cc1ccc(-n2ncc3c(NCc4cccnc4)ncnc32)c(C)c1	.	.	i	.	.	i
Cc1noc(C)c1-c1nccc(N(C)C)n1	?	5.6%	i	-2.3%	2.5%	i
c1ccc(Cn2ncc3c(NCc4ccco4)ncnc32)cc1	18.5%	1.4%	i	-8.4%	1.3%	i
CN1CCc2c(sc3c2c(=O)n(-c2ccccc2)c2nnc(SCc4ccccc4F)n32)C1	1.7%	-15.8%	?	?	1.7%	?
NCCCCCCCCCCN	?	8.1%	i	8.4%	-1.0%	i
COc1cc(NC(=O)Cc2ccc(Cl)cc2)ccc1NC(=O)c1ccco1	-19.8%	20µM*	?	67.6%	0.0%	?
COc1cc(-c2nc(S(=O)(=O)c3ccccc3)c(N3CCOCC3)o2)cc(OC)c1OC	1.26µM*	-5.0%	i	1.8%	0.2%	i
CCOc1cccc2cc(C(=O)N3CCc4ccccc4C3)c(=O)oc12	-11.4%	31.6µM*	i	-15.8%	-2.3%	i
O=S(=O)(Nc1cccc2ccccc12)N1CCCC1	-5.7%	31.6µM*	?	31.6µM*	0.3%	?
COc1ccc(C2=NOC(CN3C(=O)c4ccccc4S3(=O)=O)C2)cc1 (configuration not stated)	-5.7%	?	i	7.6%	-1.2%	i
C=C(C)C(O)/C=C/c1ccc(OC)cc1 (configuration not stated)	.	-6.6%[11.4 µM]	.	-1.1%[11.4 µM]	-4.1%[11.5 µM]	.
CCOC(=O)CSc1nnc(-c2ccc(S(=O)(=O)N3CCOCC3)cc2)n1-c1ccccc1	11.8%	20µM*	i	-21.1%	-0.4%	i
Cc1ccccc1-c1nc(N(C)C)c2ccccc2n1	?	13.5%	i	2.8%	0.9%	i
CC(=O)c1cc2c(cc1NC(=O)c1cnc(C)cn1)OCO2	4.8%	0.6%	?	-4.9%	0.6%	?

Screening results as filed in PubChem BioAssay.
